Compound activity (PubChem BioAssay)
The list is not random: actives were taken first. Their share in the collection is about 2.8%.
Peg3 promoter = inhibitors of Peg3 promoter; HeLa PEG-Prom luciferase reporter, luminescence, overnight; inhibition, % at 20 µM; 1.7% of 360,000 active; AID 588405;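 active = inhibition of at least 50% at 20 µM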
Shn3 inh set2 = Schnurri-3 reporter inhibition in Clone20 osteoblasts; Clone20 osteoblast Shn3 3'UTR firefly luciferase, 24 h; inhibition, % at 12.5 µM; 0.52% of 360,000 active;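 active = mean inhibition of at least 75% with every replicate also reaching 75%; inconclusive = mean inhibition at least 75% but some replicate below; inactive = mean inhibition below 75%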
HIF-2a block = HIF-2a inhibition; AID 624352; 786-0 RCC cells HIF-2a reporter, luciferase luminescence, overnight; inhibition, % at 18.8 µM; 0.72% of 360,000 active;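 active = inhibition of the luminescence signal of 40% or more relative to plate controls, in a single-dose primary screen at 18.75 µM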
KKLEB tox = counter-screen for CF NF-kB inhibitors: cytotoxicity; KKLEB CF airway cells viability, ATPlite luminescence, overnight; stronger effect = lower value; cells stimulated with P. aeruginosa culture filtrate; 0.36% of 360,000 active; activity change (cytotoxicity), % at 5 µM; AID 602141;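 active = corrected activity change at or below -50% at 5 µM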
MITF TRPM1 inh = MITF TRPM1 promoter inhibition in SK-MEL-5 cells | SK-MEL-5 TRPM1 promoter luciferase, 24 h | inhibition, % at 12.5 µM | 0.83% of 330,000 active;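 active = mean inhibition across replicates of 60% or more, whatever share of single replicates reaches that level; inconclusive = some that reach 60%, reason not given; inactive = mean inhibition across replicates below 60%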
CF NFkB inh = cystic fibrosis NF-kB activation inhibition; 0.86% of 360,000 active; KKLEB NF-kB-GFP reporter, PAF-induced, GFP fluorescence overnight; inhibition, % at 5 µM;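 active = at least 50% inhibition at 5 µM, scaled per plate between neutral and stimulator controls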;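 note: PAF is a Pseudomonas aeruginosa culture filtrate used as stimulus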
Large screens that a line does not name were inactive.

FC(F)Oc1ccc(NC(=S)N2CCc3ccccc32)cc1	none
CCN(CC(=O)Nc1ccc([N+](=O)[O-])cc1OC)c1ccccc1	none
COc1ccc(S(=O)(=O)NC(=O)C2(C)CCN2C(=O)C(C)(C)c2ccccc2)cc1 (stereo not given)	none (no result: MITF TRPM1 inh)
CC(C)COCc1ccc(O)c2ncccc12	Peg3 promoter 55, MITF TRPM1 inh 63
CCCn1c(C2CCCN2c2nc(-c3cccc(Br)c3)cs2)nc2ccccc21 (stereo not given)	none
CCn1nc(C)c(Br)c1Nc1ccc(Br)cc1	none
Cc1nc2ccc3nc(NC(=O)c4ccc5c(c4)OCCO5)sc3c2s1	none
O=C(Nc1ccc(N2CCOCC2)cc1)c1csc([C@@H]2O[C@H](CO)[C@H](O)[C@H](O)[C@H]2O)n1	none (no result: MITF TRPM1 inh)
Cc1ccc(NC(=O)CC2Nc3ccccc3NC2=O)cc1Cl (stereo not given)	KKLEB tox -52
Cc1cc(Oc2nc3c(C)cccn3c(=O)c2/C=C(\C#N)S(=O)(=O)c2ccccc2)ccc1Cl	Peg3 promoter 68
Cc1c(CCC(=O)N[C@@H](C)C(=O)O)c(=O)oc2cc3occ(-c4ccccc4)c3cc12	none
CCCN(C(=O)COc1ccc(C(C)=O)cc1OC)C1CCS(=O)(=O)C1 (stereo not given)	none
CCc1ccc(-c2cc(C(=O)O)c3ccccc3n2)s1	none
CN(C)CCCNc1cc(O)c2ncccc2c1	Peg3 promoter 81
Cc1ccc2c(c1)/C(=C/c1ccccc1)C(=O)N2	none
Cc1cc(C(=O)CCl)c(C)n1CCc1ccc(F)cc1	Peg3 promoter 56, MITF TRPM1 inh 88
Cc1ccc(Oc2nc(-c3cccnc3)nc3ccccc23)c([N+](=O)[O-])n1	none
CC(=O)c1ccc(-c2cccc(-c3nc4ccccn4c3NC3CCCCC3)c2)cc1	Peg3 promoter 62.0
Cc1nc(N)c(C#N)c(-c2ccccc2)c1C	none
O=c1[nH]c(CSc2nc3ccccc3o2)nc2c1cnn2-c1ccccc1	Peg3 promoter 53
C#CCOCCOCCOCCNc1nc(N2CCN(C(=O)CCCCCCCCCCNC(=O)[C@H](CCCCN)n3cc(C[C@@H](C)CC)nn3)CC2)nc(N2CCN(C(=O)CCCCCCCCCCNC(=O)[C@H](CCCCN)n3cc(C[C@@H](C)CC)nn3)CC2)n1	Peg3 promoter 104.8
COc1ccc2c(c1)CC=C1C2CCC2(C)C(=O)C(=NO)CC12 (stereo not given)	CF NFkB inh 54
O=C(CNS(=O)(=O)c1ccc([N+](=O)[O-])cc1)N/N=C/c1ccc(O)cc1O	none
Cc1nn(-c2cccc(C(F)(F)F)c2)c(Cl)c1/C=N/Nc1cccc(C(=O)O)c1	none
CCCN(C(=O)c1cn(C)c(=O)c2ccccc12)c1ccccc1C	none
Oc1c(I)cc(I)c2cccnc12	Shn3 inh set2 94
CC12CCC(=O)C=C1CCC1C2C(O)CC2(C)C1CCC21OCC1=O (stereo not given)	none
Cc1cccnc1CN1CCN(C(=O)c2cc(COc3ccc4ncccc4c3)on2)CC1	Shn3 inh set2 88
Cc1ccc(NC(=O)CSc2nc3ccccc3c(=O)n2Cc2cccs2)cc1	KKLEB tox -52
COc1ccc(C(=O)N/N=C(\C)c2ccccn2)cc1OC	Shn3 inh set2 91, MITF TRPM1 inh 73
CCc1ccc(C(=O)Nc2nc(C)cs2)s1	HIF-2a block 56
CCC(C)NCCOc1ccc(C(C)(C)c2ccccc2)cc1 (stereo not given)	Peg3 promoter 81
Cc1cc(NC(=O)CSc2nc3c(sc4ccccc43)c(=O)n2CCCN2CCOCC2)n[nH]1	Peg3 promoter 90
Cc1cccc(N2CCN(C(=O)CSCc3c(C)noc3C)CC2)c1C	Shn3 inh set2 85
COC(=O)[C@@H]1Cc2c([nH]c3ccccc23)C(C)(C)N1C(=O)CCl	KKLEB tox -62, CF NFkB inh 74
COc1ccc(/C=C2\SC(=NCc3ccccc3)NC2=O)cc1	none
O=C(CN(Cc1ccc(Br)cc1)S(=O)(=O)c1ccccc1)NCc1cccnc1	none
COC(=O)/C=C1\SC(=NC(=O)c2ccc(-c3ccccc3)cc2)NC1=O	none
Cc1nc(Cc2nnc(SCC(=O)N3c4ccccc4NC(=O)C3(C)C)o2)cs1	none (no result: MITF TRPM1 inh)
C/C(=N\NC(=O)c1ccccc1Cl)c1ccccn1	Shn3 inh set2 92
CCOC(=O)Cn1cc(C#N)c2ccccc21	none
Cc1cccc(-n2c(SCC(=O)N3CCCC3)nc3n[nH]c(C)c3c2=N)c1	none
Clc1ccc2c(N/N=C/c3cccc(Br)c3)ccnc2c1	Peg3 promoter 76, MITF TRPM1 inh 83
COc1cccc2c1C(=O)c1c(O)c3c(c(O)c1C2=O)C[C@@](O)(C(C)=O)C[C@@H]3O[C@H]1C[C@H](N)[C@H](O)[C@H](C)O1	Peg3 promoter 89, Shn3 inh set2 96, MITF TRPM1 inh 96, CF NFkB inh 66
COC(=O)c1ccc2nc(-c3ccco3)c(Cc3cccc(Cl)c3)n2c1	none (no result: Peg3 promoter, Shn3 inh set2, KKLEB tox, MITF TRPM1 inh, CF NFkB inh)
CCOc1cc(/C=C2\C(=O)ON=C2C)ccc1OCc1ccccc1	Peg3 promoter 89, Shn3 inh set2 91, HIF-2a block 67
CSc1ncc(Cl)c(C(=O)Nc2cccc(C)c2)n1	none
COCOCCn1cc(CN2CCS(=O)(=O)N(Cc3ccc(-c4ccc(Cl)c(Cl)c4)cc3)C(C)C2=O)nn1 (stereo not given)	Peg3 promoter 93 (no result: MITF TRPM1 inh)
Cc1cccc(-c2nc3c(c(SCC(=O)N4CCCC4)n2)COC(C)(C)C3)c1	none
NC1=NC[C@H](Cc2ccc(O)cc2)N1CCCCC1CCCCC1	none
CC(C)OC(=O)CC1C(=O)NCCN1C(=S)NC(=O)c1cccs1 (stereo not given)	none
COC(=O)c1cc(C)nc2c1c(C)nn2-c1ccccc1	none
COc1ccc(/C=C/C(=O)NC(=S)N2CCSCC2)cc1	none
COc1ccc(-c2nn(-c3ccccc3)cc2C(=O)n2nnc3ccccc32)cc1	Peg3 promoter 56
NC(c1csc(Nc2ccc(C(F)(F)F)cn2)n1)C1CCCCC1 (stereo not given)	Peg3 promoter 99 (no result: MITF TRPM1 inh)
CCCCn1c(=O)[nH]c(=O)c2c1nc(CN1C(=O)c3ccccc3S1(=O)=O)n2CCC	none
CC(C)C(N)c1csc(Nc2ccc(C(=O)c3ccccc3)cc2)n1 (stereo not given)	none (no result: MITF TRPM1 inh)
CCCCCCSc1ccc(-c2nc3ccc(C)cn3c2NCc2ccccc2)cc1OC	none
CN(c1ccccc1)S(=O)(=O)c1cccc(NC(=O)c2ccc(Cl)c([N+](=O)[O-])c2)c1	Peg3 promoter 93
Cc1c(CN(C)C)c2c(n1C)C(=O)c1ccc(Br)cc1-2	none
O=C(N/N=C/c1ccccc1O)C1CC(=O)N(c2ccc(F)cc2)C1 (stereo not given)	Peg3 promoter 51.9
CCCCN(CC)CCNC(=O)c1cc2c(=O)n(CC)c3ccccc3c2s1	none
